Test results as given in the supplement of paper PMC10849652.
About 7,900 targets were measured; listed, in parts, are those with a hit and a random draw of the rest. About 0.6% of all pairs of compound and target were hits.

Legend:
Test in all cases: log2 fold change, soluble protein after heating vs DMSO (PISA); higher = thermal stabilisation; K562 cells, 10 uM, 30 min; active = over 0.2 and 3.5 SD of the protein, either way, in both replicates (recomputed)
[1] = compound: CC1=CC=C(C=C1)SC2=C3C=C(SC3=CN=C2)C(=O)N
Summary of the method: (§1)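 Thermal stability values are relative to control samples and come from duplicates. They are expressed as log2 fold changes. For measurement, K562 cells (2×10^6 cells/mL) received 10 μM compound for 30 min, and aliquots were heated for 3 min over 48°C-58°C, pooled, and extracted at 4°C in PBS with 0.5% NP-40. Soluble protein, the supernatant after 21,000xg for 90 min, was quantified by TMTpro 16plex LC-MS/MS with equalised channel sums.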

[2] = compound: CCCS(=O)(=O)Nc1ccc(F)c(C(=O)c2c[nH]c3ncc(Cl)cc23)c1F
Summary of the method: as §1

[3] = compound: CCCc1cc(C)[nH]c(=O)c1CNC(=O)c1cc(-c2ccnc(N3CCN(C)CC3)c2)cc2c1cnn2C(C)C
Summary of the method: as §1

[4] = compound: CC1=C(C=C(C=C1)NC(=O)C2=CC(=CC=C2)C(C)(C)C#N)NC3=CC4=C(C=C3)N=CN(C4=O)C
Summary of the method: as §1

[5] = compound: CC1=C(C=C(C=C1)NC(=O)C2=CC(=CC=C2)N(C)C)NC(=O)C3=CC=C(C=C3)O
Summary of the method: as §1

Nexturastat A = compound: CCCCN(Cc1ccc(C(=O)NO)cc1)C(=O)Nc1ccccc1 [Nexturastat A]
Summary of the method: as §1

vemurafenib = compound: CCCS(=O)(=O)Nc1ccc(F)c(C(=O)c2c[nH]c3ncc(-c4ccc(Cl)cc4)cc23)c1F [vemurafenib]
Summary of the method: as §1

givinostat = compound: CCN(CC)Cc1ccc2cc(COC(=O)Nc3ccc(C(=O)NO)cc3)ccc2c1 [givinostat]
Summary of the method: as §1

barasertib = compound: CCN(CCCOc1ccc2c(Nc3cc(CC(=O)Nc4cccc(F)c4)[nH]n3)ncnc2c1)CCOP(=O)(O)O [barasertib]
Summary of the method: as §1

[6] = compound: CC1=NC(=CC=C1)C2=C(N=C(N2)C(C)(C)C)C3=CC4=NC=CN=C4C=C3
Summary of the method: as §1

Measured: log2 fold change

RPS19 (UniProt M0R2L9)
inactive: [1] -0.169 | [2] -0.98 | [3] 0.113

RAP2C (UniProt Q9Y3L5)
UniProt Q9Y3L5, sequence (Q9Y3L5 whole entry, looked up): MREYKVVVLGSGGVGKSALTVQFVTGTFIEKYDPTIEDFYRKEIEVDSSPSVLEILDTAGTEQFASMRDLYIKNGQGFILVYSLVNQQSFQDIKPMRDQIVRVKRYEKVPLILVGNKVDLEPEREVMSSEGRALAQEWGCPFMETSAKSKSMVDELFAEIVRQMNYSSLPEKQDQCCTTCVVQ
inactive: [4] -0.064 | [5] 0.052 | [1] -0.03 | Nexturastat A 0 | vemurafenib 0.066 | [2] -0.13 | [3] -0.052 | givinostat -0.044 | barasertib -0.031

RALGPS2 (UniProt Q86X27)
inactive: [6] -0.234 | vemurafenib 0.023 | [3] -0.128 | givinostat -0.147 | barasertib -0.116
active: Nexturastat A 1.06

SEMG2 (UniProt Q02383)
UniProt Q02383, sequence (Q02383 whole entry, looked up): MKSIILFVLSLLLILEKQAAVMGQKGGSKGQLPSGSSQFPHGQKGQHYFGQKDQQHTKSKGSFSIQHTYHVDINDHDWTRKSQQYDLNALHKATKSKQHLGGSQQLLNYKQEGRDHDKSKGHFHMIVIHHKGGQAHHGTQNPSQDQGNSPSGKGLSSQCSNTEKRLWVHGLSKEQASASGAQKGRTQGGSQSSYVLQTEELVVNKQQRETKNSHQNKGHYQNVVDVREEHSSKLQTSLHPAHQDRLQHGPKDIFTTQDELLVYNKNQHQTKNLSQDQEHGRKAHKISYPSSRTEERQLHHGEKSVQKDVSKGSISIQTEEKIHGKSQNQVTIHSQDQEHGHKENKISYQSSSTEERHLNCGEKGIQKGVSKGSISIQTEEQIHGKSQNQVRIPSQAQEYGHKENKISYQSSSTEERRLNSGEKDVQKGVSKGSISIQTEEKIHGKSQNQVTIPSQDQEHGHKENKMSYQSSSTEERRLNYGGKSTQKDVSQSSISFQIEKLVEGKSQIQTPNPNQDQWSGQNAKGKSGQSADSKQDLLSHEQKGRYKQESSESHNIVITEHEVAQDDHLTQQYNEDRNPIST
inactive: [4] -0.038 | Nexturastat A -0.062 | [3] -0.097 | barasertib 0.015

RNF2 (UniProt Q99496)
UniProt Q99496, sequence (Q99496 whole entry, looked up): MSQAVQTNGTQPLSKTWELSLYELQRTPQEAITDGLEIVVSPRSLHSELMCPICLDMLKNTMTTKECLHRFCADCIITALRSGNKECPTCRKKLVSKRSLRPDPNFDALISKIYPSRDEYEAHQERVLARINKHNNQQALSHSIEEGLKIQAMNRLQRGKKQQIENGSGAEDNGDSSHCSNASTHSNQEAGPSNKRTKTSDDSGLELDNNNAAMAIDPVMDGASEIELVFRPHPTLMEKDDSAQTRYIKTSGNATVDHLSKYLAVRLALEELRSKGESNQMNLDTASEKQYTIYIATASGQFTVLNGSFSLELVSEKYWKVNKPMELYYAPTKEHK
inactive: [4] 0.155 | [1] 0.051 | [6] 0.022 | Nexturastat A 0.024 | vemurafenib -0.066 | [2] 0.061 | [3] 0.07 | givinostat -0.04 | barasertib -0.002

RBM6 (UniProt P78332)
inactive: [4] -0.009 | [1] -0.056 | [6] 0.092 | [2] 0.031 | [3] -0.079

SDC3 (UniProt O75056)
UniProt O75056, sequence (O75056 whole entry, looked up): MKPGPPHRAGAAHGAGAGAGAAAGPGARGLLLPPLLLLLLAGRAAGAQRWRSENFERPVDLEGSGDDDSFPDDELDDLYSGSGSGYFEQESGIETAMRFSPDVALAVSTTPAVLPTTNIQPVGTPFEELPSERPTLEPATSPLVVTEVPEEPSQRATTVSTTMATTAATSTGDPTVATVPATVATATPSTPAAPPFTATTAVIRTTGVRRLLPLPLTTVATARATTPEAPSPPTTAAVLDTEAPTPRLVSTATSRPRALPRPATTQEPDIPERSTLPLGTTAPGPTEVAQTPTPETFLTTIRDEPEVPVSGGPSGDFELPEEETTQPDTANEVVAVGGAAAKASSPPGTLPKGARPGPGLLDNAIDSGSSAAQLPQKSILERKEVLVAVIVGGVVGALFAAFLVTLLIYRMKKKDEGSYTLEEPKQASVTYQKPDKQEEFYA
inactive: [4] 0.091 | Nexturastat A 0.016 | vemurafenib 0.073

SCYL3 isoform 2 (UniProt Q8IZE3)
UniProt Q8IZE3, sequence (Q8IZE3 whole entry, looked up): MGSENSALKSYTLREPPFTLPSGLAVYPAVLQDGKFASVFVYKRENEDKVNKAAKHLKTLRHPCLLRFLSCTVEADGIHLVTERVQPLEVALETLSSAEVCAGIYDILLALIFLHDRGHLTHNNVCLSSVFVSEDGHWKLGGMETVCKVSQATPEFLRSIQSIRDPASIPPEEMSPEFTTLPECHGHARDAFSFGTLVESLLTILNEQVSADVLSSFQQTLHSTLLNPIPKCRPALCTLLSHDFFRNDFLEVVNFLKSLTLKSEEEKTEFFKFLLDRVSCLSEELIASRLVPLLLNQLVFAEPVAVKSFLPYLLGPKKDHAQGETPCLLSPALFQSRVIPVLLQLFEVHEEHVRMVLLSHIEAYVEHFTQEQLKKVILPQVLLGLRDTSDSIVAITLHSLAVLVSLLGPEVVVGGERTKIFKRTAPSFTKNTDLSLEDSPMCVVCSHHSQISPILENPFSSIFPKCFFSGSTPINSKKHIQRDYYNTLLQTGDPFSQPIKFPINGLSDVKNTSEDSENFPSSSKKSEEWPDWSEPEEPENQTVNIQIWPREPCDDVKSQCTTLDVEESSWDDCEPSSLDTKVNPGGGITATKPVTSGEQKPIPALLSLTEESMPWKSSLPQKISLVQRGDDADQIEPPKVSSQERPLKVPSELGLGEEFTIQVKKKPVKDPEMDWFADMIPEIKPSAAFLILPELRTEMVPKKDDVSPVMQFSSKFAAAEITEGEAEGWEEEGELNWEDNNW
inactive: [5] -0.061 | [1] -0.002 | [6] 0.005 | Nexturastat A 0.004 | vemurafenib 0.008 | [2] 0.022 | [3] -0.01 | givinostat 0.012 | barasertib -0.012

RNF26 (UniProt Q9BY78)
UniProt Q9BY78, sequence (Q9BY78 whole entry, looked up): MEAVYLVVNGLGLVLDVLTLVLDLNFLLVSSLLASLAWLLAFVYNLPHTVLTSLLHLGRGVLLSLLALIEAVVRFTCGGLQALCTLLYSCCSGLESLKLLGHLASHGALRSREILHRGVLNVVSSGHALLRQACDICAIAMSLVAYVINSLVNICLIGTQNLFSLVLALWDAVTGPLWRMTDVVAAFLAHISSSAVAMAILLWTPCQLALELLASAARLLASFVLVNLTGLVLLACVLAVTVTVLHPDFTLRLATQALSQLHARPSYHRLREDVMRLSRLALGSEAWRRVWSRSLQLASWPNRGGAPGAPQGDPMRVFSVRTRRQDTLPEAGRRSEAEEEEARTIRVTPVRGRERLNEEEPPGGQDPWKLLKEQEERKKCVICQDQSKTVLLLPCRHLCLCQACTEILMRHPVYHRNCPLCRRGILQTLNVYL
inactive: [5] 0.012 | vemurafenib 0.281 | barasertib 0.124

SAFB2 (UniProt K7EQU4)
inactive: [6] 0.057 | Nexturastat A 0.111 | barasertib 0.295

RAB3D (UniProt O95716)
UniProt O95716, sequence (O95716 whole entry, looked up): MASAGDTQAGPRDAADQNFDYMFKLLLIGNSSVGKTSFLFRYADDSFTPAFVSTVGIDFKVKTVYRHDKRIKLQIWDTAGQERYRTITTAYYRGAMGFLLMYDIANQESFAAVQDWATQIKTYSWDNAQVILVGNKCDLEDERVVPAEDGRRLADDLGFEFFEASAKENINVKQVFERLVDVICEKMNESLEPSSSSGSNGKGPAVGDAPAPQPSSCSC
inactive: [5] 0.074 | [1] 0.036 | vemurafenib -0.113 | [2] 0.094 | [3] 0.032 | givinostat -0.08 | barasertib 0.034

RAPGEF4 (UniProt Q8WZA2)
UniProt Q8WZA2, sequence (Q8WZA2 whole entry, looked up): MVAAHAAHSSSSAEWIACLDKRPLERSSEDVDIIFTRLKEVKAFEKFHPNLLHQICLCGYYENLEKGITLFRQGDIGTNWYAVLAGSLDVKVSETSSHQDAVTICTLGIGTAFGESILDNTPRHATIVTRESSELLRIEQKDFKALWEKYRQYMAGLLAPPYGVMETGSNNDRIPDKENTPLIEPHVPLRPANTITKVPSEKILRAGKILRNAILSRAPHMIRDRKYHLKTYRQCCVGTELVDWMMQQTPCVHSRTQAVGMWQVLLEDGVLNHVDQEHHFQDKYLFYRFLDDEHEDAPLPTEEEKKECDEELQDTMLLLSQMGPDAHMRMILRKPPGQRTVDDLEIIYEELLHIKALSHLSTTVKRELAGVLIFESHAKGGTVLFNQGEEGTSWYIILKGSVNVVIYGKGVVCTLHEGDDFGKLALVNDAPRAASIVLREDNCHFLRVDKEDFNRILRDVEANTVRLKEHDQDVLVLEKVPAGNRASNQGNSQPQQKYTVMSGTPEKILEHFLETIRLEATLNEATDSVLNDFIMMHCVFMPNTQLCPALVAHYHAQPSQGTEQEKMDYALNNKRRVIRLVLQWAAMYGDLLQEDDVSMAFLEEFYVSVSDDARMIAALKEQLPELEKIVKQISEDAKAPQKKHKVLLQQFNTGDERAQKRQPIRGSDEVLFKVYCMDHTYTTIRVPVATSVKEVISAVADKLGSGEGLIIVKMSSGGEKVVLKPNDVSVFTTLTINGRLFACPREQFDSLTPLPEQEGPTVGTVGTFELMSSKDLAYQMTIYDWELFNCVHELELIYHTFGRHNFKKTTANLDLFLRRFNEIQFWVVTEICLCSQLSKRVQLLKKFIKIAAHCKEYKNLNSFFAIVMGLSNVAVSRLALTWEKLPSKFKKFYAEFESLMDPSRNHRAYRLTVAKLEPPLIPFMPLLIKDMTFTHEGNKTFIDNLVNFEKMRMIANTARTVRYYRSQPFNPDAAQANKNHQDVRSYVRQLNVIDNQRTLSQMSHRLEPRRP
inactive: [4] -0.046 | [6] -0.235 | Nexturastat A 0.245 | vemurafenib -0.267 | [3] -0.203 | givinostat 0.248 | barasertib 0.041

RPS3 (UniProt E9PJN9)
inactive: [5] 0.125

SCAMP2 (UniProt O15127)
UniProt O15127, sequence (O15127 whole entry, looked up): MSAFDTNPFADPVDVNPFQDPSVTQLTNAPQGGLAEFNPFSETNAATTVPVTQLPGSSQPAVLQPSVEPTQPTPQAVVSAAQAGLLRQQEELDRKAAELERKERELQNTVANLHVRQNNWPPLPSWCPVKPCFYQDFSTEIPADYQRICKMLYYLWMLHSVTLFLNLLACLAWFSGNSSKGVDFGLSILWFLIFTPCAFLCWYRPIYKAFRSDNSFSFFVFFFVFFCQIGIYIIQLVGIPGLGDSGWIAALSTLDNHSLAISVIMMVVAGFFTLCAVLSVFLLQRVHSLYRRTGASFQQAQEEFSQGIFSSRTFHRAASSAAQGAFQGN
inactive: [4] -0.032 | [5] -0.032 | [1] 0.046 | Nexturastat A -0.061 | vemurafenib 0.081 | [2] 0.043 | [3] 0.013 | givinostat -0.085 | barasertib -0.029

RMDN2 isoform 2 (UniProt Q96LZ7)
UniProt Q96LZ7, sequence (Q96LZ7 whole entry, looked up): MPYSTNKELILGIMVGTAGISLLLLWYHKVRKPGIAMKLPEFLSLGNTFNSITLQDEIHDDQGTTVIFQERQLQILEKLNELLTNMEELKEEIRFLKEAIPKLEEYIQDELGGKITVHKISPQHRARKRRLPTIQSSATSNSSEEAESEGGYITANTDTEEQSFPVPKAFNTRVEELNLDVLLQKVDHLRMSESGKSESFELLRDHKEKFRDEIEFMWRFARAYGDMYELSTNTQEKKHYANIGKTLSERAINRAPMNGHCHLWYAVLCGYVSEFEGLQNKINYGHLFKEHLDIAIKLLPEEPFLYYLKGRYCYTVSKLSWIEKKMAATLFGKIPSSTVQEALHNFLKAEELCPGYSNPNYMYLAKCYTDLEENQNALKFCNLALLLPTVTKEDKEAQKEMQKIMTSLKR
inactive: [5] -0.022 | [6] -0.127 | vemurafenib 0.217 | [3] -0.196

RNF41 (UniProt Q9H4P4)
inactive: barasertib -0.15

SDHAF4 (UniProt Q5VUM1)
UniProt Q5VUM1, sequence (Q5VUM1 whole entry, looked up): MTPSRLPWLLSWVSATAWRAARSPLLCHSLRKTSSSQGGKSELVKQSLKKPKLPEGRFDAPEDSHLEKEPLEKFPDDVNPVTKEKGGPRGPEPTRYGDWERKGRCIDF
active: givinostat 0.368
inactive: [4] -0.066 | [1] 0.053 | [6] 0.022 | Nexturastat A -0.039 | [2] -0.065 | [3] -0.035 | barasertib -0.018
